Laboratory results reported in PubChem BioAssay AID1117361 (Southern Research Institute, 2015).
Out of some 3,600 compounds screened, about 900 (25%) were called active. The list is a sample of the results. Measured potencies and affinities stand elsewhere. Unmarked numbers belong to inactive results. The rule behind the calls is not given here.

Each compound was assayed against Protein Tat (Human immunodeficiency virus type 1 group M subtype B (isolate HXB2)) (UniProt P04608) (assay: HIV-1 Tat–TAR interaction blockers – biochemical, fluorescence polarization, FAM-labeled TAR RNA, counter-screen for Vif-APOBEC3G degradation inhibitor project, dose response (AID 1117361)). Conditions: Tat-TAR RNA binding; series mostly up to 100 µM; inhibition: at the top concentration.

| SMILES | inhibition | outcome |
| --- | --- | --- |
| CCOc1ccc(OCCOc2cccc(C(F)(F)F)c2)cc1 | 4.05% | – |
| Cn1c(CN2CCOCC2)nc2cc(NC(=O)c3ccc(F)cc3)ccc21 | 4.77% | – |
| C/C(=C1\SC(N2CCOCC2)=NC1=O)c1ccccc1 | – | inactive |
| O=C1N=C(N2CCOCC2)SC1=Cc1ccco1 | 6.35% | – |
| COc1cccc(/C=C2\SC(N)=NC2=O)c1OS(=O)(=O)c1ccccc1 | – | inactive |
| COc1cccc(-c2nc3n(n2)C(c2cccs2)C(C(=O)Nc2cccnc2)=C(C)N3)c1 (stereo not given) | – | inactive |
| O=C(CCc1ccccc1)NNC(=S)NCCc1ccccc1 | – | inactive |
| Cc1cc(C(C)(C)C)ccc1OCCN(C)C | 0.68% | – |
| COCCn1c(Sc2ccc(C)cc2)nc2c1c(=O)[nH]c(=O)n2C | – | inactive |
| Nc1nc(Cl)cc(N2CCC(c3cc(-c4ccc(Cl)cc4Cl)n[nH]3)CC2)n1 | – | inactive |
| CCOC(=O)N1CCN(S(=O)(=O)c2ccc3c(c2)C(C)C(=O)N3)CC1 (stereo not given) | 8.25% | – |
| O=C(Nc1ccc2oc(=O)ccc2c1)c1ccc(-c2ccc(Cl)cc2)o1 | 16.4% | – |
| COc1cccc(/C=N/n2c(N)c(S(=O)(=O)c3cccs3)c3nc4ccccc4nc32)c1 | 8.11% | – |
| COc1ccc(S(=O)(=O)N2CCN(C(=O)c3cc(-c4ccccc4OC)n[nH]3)CC2)cc1 | 1.67% | – |
| CCCN(C(=S)Nc1ccccc1)C1CCS(=O)(=O)C1 (stereo not given) | – | inactive |
| COc1cccc(C2NC(=O)NC(O)(C(F)(F)F)C2C(=O)c2cccnc2)c1OC (stereo not given) | 12.8% | – |
| CCn1c(COc2ccc3c(c2)OCO3)nnc1SCC(=O)c1ccc(Cl)cc1 | 3.41% | – |
| Nc1cccc(-c2nc3ccc(N)cc3s2)c1 | 3.38% | – |
| Cc1[nH]n(-c2nc(-c3ccccc3F)cc(=O)[nH]2)c(=O)c1CCO | – | inactive |
| NC(=O)C1Cc2ccccc2CN1C(=O)c1nn(Cc2ccccc2)c(=O)c2ccccc12 (stereo not given) | – | inactive |
| COc1ccc(C2Nc3ccccc3C(=O)N2c2ccc(Cl)cc2)cc1Cn1cc([N+](=O)[O-])cn1 (stereo not given) | – | inactive |
| COc1ccc(/C=N/NC(=O)CN2CCN(Cc3ccccc3)CC2)cc1Br | 8.25% | – |
| Cc1ccc(S(=O)(=O)N=Nc2c(O)[nH]c3ccccc23)cc1 | 17.1% | – |
| CN(C)c1ccc(/C=N\NC(=O)c2csnn2)cc1 | 2.03% | – |
| CCC(Cc1ccccc1)NC(=O)C1CCN(S(=O)(=O)c2c(C)noc2C)CC1 (stereo not given) | 2.73% | – |
| COc1ccc(S(=O)(=O)N2CCC(C(=O)NCc3ccco3)CC2)cc1 | 15.5% | – |
| COc1ccc(OCCNS(=O)(=O)c2ccccc2)cc1 | – | inactive |
| CN1CCN(c2ccccc2NC(=O)C(Cc2ccccc2)n2cccc2)CC1 (stereo not given) | 2.73% | – |
| COc1cccc(Cn2nnc(C(=O)NCCc3ccc(Cl)cc3)c2N)c1 | 5.41% | – |
| CCCCNC(=O)c1onc(CSc2cccc(OCC)c2)c1C(=O)O | – | inactive |
